Sampled rows, rich in hits. Any-hit rate of the full collection: about 2.3%.
M1 ag parental: counter-screen for M1 agonists: effect in parental CHO-K1 cells; actives 0.48% (n = 360,000); AID 602248, 2012; activation, % at 3 µM; Fluo-8 calcium fluorescence; scaled to maximal ATP response, vehicle zero; in the data active = activation above about 15%;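 note: untransfected CHO-K1 host cells lacking M1 receptor as counterscreen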
CHRM1 agonist: human M1 muscarinic receptor agonists, primary screen, Fluo-8 calcium fluorescence, CHO-K1 cells, HTS; Muscarinic acetylcholine receptor M1 (Homo sapiens), P11229; CHO-K1 hM1, agonist mode; 0% DMSO, 100% acetylcholine EC100; activation, % at 3 µM; actives 0.33% (n = 360,000); AID 588814, 2011;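 active = activation above the run's mean compound activation plus 3 SD, cut at about 16% in these data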;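 note: peak over basal fluorescence ratio within a 140 s kinetic read after compound addition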
Target sequence (P11229 whole entry, looked up): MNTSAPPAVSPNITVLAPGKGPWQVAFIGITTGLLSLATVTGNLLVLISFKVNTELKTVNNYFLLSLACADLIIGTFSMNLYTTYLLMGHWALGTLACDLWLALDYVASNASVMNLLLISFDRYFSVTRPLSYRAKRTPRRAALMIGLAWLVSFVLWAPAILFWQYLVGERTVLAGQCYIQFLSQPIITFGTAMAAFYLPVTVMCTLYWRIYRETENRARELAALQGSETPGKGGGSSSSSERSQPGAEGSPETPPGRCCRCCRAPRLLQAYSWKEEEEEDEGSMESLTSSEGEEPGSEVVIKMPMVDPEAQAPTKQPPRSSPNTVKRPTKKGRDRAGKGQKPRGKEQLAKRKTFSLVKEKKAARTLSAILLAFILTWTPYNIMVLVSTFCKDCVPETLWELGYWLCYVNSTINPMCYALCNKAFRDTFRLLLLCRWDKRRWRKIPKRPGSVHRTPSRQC
CHO-K1 Ca antag: nonselective inhibitor or artifact in parental CHO-K1 cells; ATP-induced calcium, Fluo-8 fluorescence; inhibition, % at 3 µM; actives 0.6% (n = 360,000); AID 602250;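 active = inhibition above a per-plate cutoff, the plate's mean sample inhibition plus 3 SD, cut at about 24% in these data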;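 note: 0% = DMSO plus EC80 ATP and 100% = DMSO alone without ATP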
M1 PAM parental: nonselective calcium activators in parental CHO-K1 cells, primary screen, counter-screen for M1 PAM project, cell-based, Fluo-8 calcium fluorescence, full deck, 1536-well. activation, % at 3 µM. AID 602247, 2012. actives 0.02% (n = 360,000). ATP EC20; 0% at ATP EC20, 100% at ATP max;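 active = activation above the run cutoff, the mean activation of all test compounds plus 3 SD, cut at about 40% in these data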;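 note: peak over basal fluorescence ratio in a 140 s read after ATP addition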
M1 PAM: human M1 muscarinic receptor positive allosteric modulators, primary screen, CHO-K1 cells, Fluo-8 calcium fluorescence, 1536-well | Muscarinic acetylcholine receptor M1 (Homo sapiens), P11229 | actives 0.088% (n = 360,000) | AID 588819, 2011 | CHO-K1 hM1, ACh EC20; 0% = ACh EC20, 100% = maximal ACh | activation, % at 3 µM; in the data active = activation above about 19%, passing the limit was not always enough
CHRM1 antagonist: human M1 muscarinic receptor antagonists, primary screen, CHO-K1 cells, Fluo-8 calcium fluorescence, 1536-well. Muscarinic acetylcholine receptor M1 (Homo sapiens), P11229. CHO-K1 hM1, ACh EC80 antagonist. inhibition, % at 3 µM. actives 1.3% (n = 360,000). AID 588852, 2011;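 active = percent inhibition above its own plate's cutoff, namely the mean of that plate's compound wells plus 3 SD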;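 note: peak over basal fluorescence ratio during 140 s after agonist addition; 0% = ACh EC80 plus DMSO and 100% = DMSO alone without agonist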
* = called active by the depositor.

Cc1cc(C)nc(N/N=C/c2cn[nH]c2-c2ccc(F)cc2)n1 was read as M1 ag parental 18*, CHRM1 agonist 9, CHO-K1 Ca antag 2, M1 PAM parental 12, M1 PAM 10 and CHRM1 antagonist -6.
Screening NC(=O)CC1C(=O)N(c2ccc(F)cc2)C(=O)N1NC(=O)CCc1ccccc1 (stereo not given) returned M1 ag parental 0, CHRM1 agonist -1, CHO-K1 Ca antag -6, M1 PAM parental 20, M1 PAM 9 and CHRM1 antagonist -10.
`O=Cc1ccc(-c2c(-c3ccccc3)oc3c2C(OCCCCO)CCC3)o1` (stereo not given) gave M1 ag parental 1, CHO-K1 Ca antag -1 and M1 PAM parental 20.
`CN(C(=O)CCc1ccccc1F)C1CCCN(Cc2ccccc2F)C1` (stereo not given) gave M1 ag parental 0, CHRM1 agonist -9, CHO-K1 Ca antag -9, M1 PAM parental 6, M1 PAM -9 and CHRM1 antagonist 7.
Screening CN(C(=O)Cn1c(Cl)nc2c1c(=O)n(C)c(=O)n2C)C1CCS(=O)(=O)C1 (stereo not given) returned M1 ag parental 0, CHRM1 agonist -2, CHO-K1 Ca antag 4, M1 PAM parental -21, M1 PAM -10 and CHRM1 antagonist 23*.

Screening results from PubChem.
